Out of some 84,000 compounds screened, about 95 (0.1%) were called active. This is one part of a sample in which actives are shown more often than they occur. No stated cut-off is given here; in the data, active means inhibition above about 25% (passing the limit was not always enough); inactive means the rest.
System: BasE (2,3-dihydroxybenzoate-AMP ligase), Acinetobacter baumannii ATCC 17978
Experiment: BasE siderophore enzyme inhibitors, primary screen, biochemical, Acinetobacter baumannii ATCC 17978, fluorescence polarization (AID 485350);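 further: 0% = negative plate control signal and 100% = positive plate control signal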
Details: purified BasE, fluorescence polarization binding displacement; hits give high values; concentration not given here

inhibition, inactive:
C=CCn1c(COc2ccccc2F)nnc1SC(C)C(=O)NC(N)=O (stereo unspecified) 0.29%
O=C1Cc2ccccc2C(=O)N1Cc1ccccn1 4.89%
CCOC(=O)c1c(-c2ccco2)csc1NC(=O)COC(=O)Cn1[nH]c(=O)c2ccccc2c1=O 3.28%
Cc1ccc(S(=O)(=O)NC(c2ccccc2)c2nnc(-c3ccccc3)o2)cc1 (stereo unspecified) -0.19%
CCOC(=O)CSc1ncnc2sc3c(c12)CCC3 -0.59%
Cc1cc(/C=N/N2C(=O)c3ccccc3C2=O)cc(C)c1O 0.22%
CC(C)[C@H](NC(=O)C1CCCCC1)c1nc2ccccc2[nH]1 -0.24%
CC(C(=O)N1CCCc2ccccc21)n1nc(-c2cccs2)oc1=O (stereo unspecified) -0.37%
Cc1cc(C)n(-c2ccc(Cl)c(C(=O)OCC(=O)NCc3ccco3)n2)n1 1.59%
COCC(C)NC(=O)Nc1c[nH]c2ccccc12 (stereo unspecified) -1.24%
COc1ccc(-n2cc3c(c(C#N)c2=N)CC(C)(C)CC3=O)c(OC)c1 -12.9%
CCOc1cc(C(=O)CCC(=O)O)ccc1O 0.21%
COc1ccc(CC(=O)N/N=C2/CC(=O)CC(C)(C)C2)cc1 -0.19%
CCCc1nnc(SCC(=O)N2CCCc3ccccc32)n1CC -5.47%
CCOc1ccc(-n2cc(C(=O)N3CCN(c4ccccc4OC)CC3)c3cc(OC)c(OC)cc3c2=O)cc1 0.29%
CCN=c1sc(C(=O)Nc2ccccc2)c(C)n1CC -0.02%
CCc1c(C)nc2n(c1=O)C(CS(=O)(=O)c1ccc3ccccc3c1)CS2 (stereo unspecified) 2.08%
Cc1cc(C(=O)OCc2cc(=O)oc3cc4c(cc23)CCC4)c(C)o1 -0.6%
O=C(NCCSc1ncc(-c2ccccc2)[nH]1)c1ccco1 -0.84%
OCC1OC(Oc2ccc3cc(Br)ccc3c2)C(O)C(O)C1O (stereo unspecified) -1.6%
COc1ccc(-c2noc(C3CCN(C(=O)OC(C)(C)C)CC3)c2C(=O)O)cc1 1.39%
Cc1nc2c(cnn2C(C)C)c(C)c1CCC(=O)OC(C)C(=O)Nc1ccc(C(N)=O)cc1 (stereo unspecified) -3.6%
Cc1cccc(NC(=O)NCC(=O)NC2CC2)c1 -0.65%
Cc1noc(/C=C/N2CCOCC2)c1S(=O)(=O)N(C)CCc1ccc(Cl)cc1 3.54%
O=C(CSc1ncnc2c1nnn2Cc1ccc(F)cc1)NC1CCCC1 -1.58%
COc1cccc(-c2noc(COC(=O)c3ccccc3-c3ccccc3C#N)n2)c1 1.11%

Reference: PubChem BioAssay AID485350 (ICCB-Longwood Screening Facility, Harvard Medical School, 2010)
